# System: Salmonella enterica serovar Typhimurium 14028s
# Assay: approximate change in surviving CFU after surface colonization relative to water-only control (log10 CFU/mL change); higher = more surviving bacteria (less inhibition of surface colonization)
# Details: not stated (Biolog proprietary concentration), surface: plastic 96-well plate, 20-24 h at 25 °C
smiles,measurement,setting,value
O=C(O)CO [Glycolic Acid],approximate change in surviving CFU (log10),"Biolog plate: PM1, Biolog well: F9",0.736
same,approximate change in surviving CFU (log10),"Biolog plate: PM2, Biolog well: E9",0.644
N[C@@H](CO)C(=O)O [L-Serine],approximate change in surviving CFU (log10),"Biolog plate: PM1, Biolog well: G3",1.07
same,approximate change in surviving CFU (log10),"Biolog plate: PM3, Biolog well: B10",0.107
NC(=O)C[C@H](N)C(=O)O [L-Asparagine],approximate change in surviving CFU (log10),"Biolog plate: PM1, Biolog well: D1",0.944
same,approximate change in surviving CFU (log10),"Biolog plate: PM3, Biolog well: A9",0.451
O=c1[nH]cnc2c1ncn2[C@@H]1O[C@H](CO)[C@@H](O)[C@H]1O [Inosine],approximate change in surviving CFU (log10),"Biolog plate: PM1, Biolog well: F12",1.65
same,approximate change in surviving CFU (log10),"Biolog plate: PM3, Biolog well: F12",-0.365
N=C(N)NCCC[C@H](N)C(=O)O [L-Arginine],approximate change in surviving CFU (log10),"Biolog plate: PM2, Biolog well: G4",0.966
same,approximate change in surviving CFU (log10),"Biolog plate: PM3, Biolog well: A8",0.236
NCCc1ccc(O)cc1 [Tyramine],approximate change in surviving CFU (log10),"Biolog plate: PM1, Biolog well: H4",0.537
same,approximate change in surviving CFU (log10),"Biolog plate: PM3, Biolog well: E3",-1.37
CSCC[C@H](N)C(=O)O [L-Methionine],approximate change in surviving CFU (log10),"Biolog plate: PM2, Biolog well: G12",0.365
same,approximate change in surviving CFU (log10),"Biolog plate: PM3, Biolog well: B7",-0.88
O=c1ccn([C@@H]2O[C@H](CO)[C@@H](O)[C@H]2O)c(=O)[nH]1 [Uridine],approximate change in surviving CFU (log10),"Biolog plate: PM1, Biolog well: D12",1.74
same,approximate change in surviving CFU (log10),"Biolog plate: PM3, Biolog well: F11",-0.236
Cc1cn([C@H]2C[C@H](O)[C@@H](CO)O2)c(=O)[nH]c1=O [Thymidine],approximate change in surviving CFU (log10),"Biolog plate: PM1, Biolog well: C12",1.5
same,approximate change in surviving CFU (log10),"Biolog plate: PM3, Biolog well: F9",-0.193
C[C@H](N)C(=O)O [L-Alanine],approximate change in surviving CFU (log10),"Biolog plate: PM1, Biolog well: G5",0.987
same,approximate change in surviving CFU (log10),"Biolog plate: PM3, Biolog well: A7",0.129
N[C@H](CO)C(=O)O [D-Serine],approximate change in surviving CFU (log10),"Biolog plate: PM1, Biolog well: B1",1.14
same,approximate change in surviving CFU (log10),"Biolog plate: PM3, Biolog well: C8",0.279
O=C(O)[C@@H]1CCCN1 [L-Proline],approximate change in surviving CFU (log10),"Biolog plate: PM1, Biolog well: A8",0.107
same,approximate change in surviving CFU (log10),"Biolog plate: PM3, Biolog well: B9",0.0858
N[C@@H](CCC(=O)O)C(=O)O [L-Glutamic Acid],approximate change in surviving CFU (log10),"Biolog plate: PM1, Biolog well: B12",1.24
same,approximate change in surviving CFU (log10),"Biolog plate: PM3, Biolog well: A12",0.279
NCCC[C@H](N)C(=O)O [L-Ornithine],approximate change in surviving CFU (log10),"Biolog plate: PM2, Biolog well: H1",0.708
same,approximate change in surviving CFU (log10),"Biolog plate: PM3, Biolog well: C12",0.172
O=C(O)CC(=O)O [Malonic Acid],approximate change in surviving CFU (log10),"Biolog plate: PM2, Biolog well: F2",0.0859
CC(C)[C@H](N)C(=O)O [L-Valine],approximate change in surviving CFU (log10),"Biolog plate: PM2, Biolog well: H4",0.15
same,approximate change in surviving CFU (log10),"Biolog plate: PM3, Biolog well: C2",-0.386
NC(=O)[C@H]1O[C@@H](O)[C@H](O)[C@@H](O)[C@@H]1O [Glucuronamide],approximate change in surviving CFU (log10),"Biolog plate: PM1, Biolog well: H7",1.03
same,approximate change in surviving CFU (log10),"Biolog plate: PM3, Biolog well: E6",0.622
CC(N)=O [Acetamide],approximate change in surviving CFU (log10),"Biolog plate: PM2, Biolog well: G1",-0.365
same,approximate change in surviving CFU (log10),"Biolog plate: PM3, Biolog well: E4",-1.76
C[C@@H](O)[C@H](N)C(=O)O [L-Threonine],approximate change in surviving CFU (log10),"Biolog plate: PM1, Biolog well: G4",1.03
same,approximate change in surviving CFU (log10),"Biolog plate: PM3, Biolog well: B11",-0.129
O=C1CC[C@@H](C(=O)O)N1 [L-Pyroglutamic Acid],approximate change in surviving CFU (log10),"Biolog plate: PM2, Biolog well: H3",-0.0858
same,approximate change in surviving CFU (log10),"Biolog plate: PM3, Biolog well: D3",-0.258
OCC1(O)OC[C@@H](O)[C@@H](O)[C@H]1O (stereo partly drawn) [D-Psicose],approximate change in surviving CFU (log10),"Biolog plate: PM1, Biolog well: H5",1.35
CC[C@H](C)[C@H](N)C(=O)O [L-Isoleucine],approximate change in surviving CFU (log10),"Biolog plate: PM2, Biolog well: G9",0.794
same,approximate change in surviving CFU (log10),"Biolog plate: PM3, Biolog well: B4",-0.0429
CC(C)C[C@H](N)C(=O)O [L-Leucine],approximate change in surviving CFU (log10),"Biolog plate: PM2, Biolog well: G10",0.451
same,approximate change in surviving CFU (log10),"Biolog plate: PM3, Biolog well: B5",-0.236
Nc1ncnc2c1ncn2[C@@H]1O[C@H](CO)[C@@H](O)[C@H]1O [Adenosine],approximate change in surviving CFU (log10),"Biolog plate: PM1, Biolog well: E12",0.622
same,approximate change in surviving CFU (log10),"Biolog plate: PM3, Biolog well: F3",0.751
CC(=O)N[C@H]1C(O)O[C@H](CO)[C@H](O)[C@@H]1O (stereo partly drawn) [N-Acetyl-D-Galactosamine],approximate change in surviving CFU (log10),"Biolog plate: PM2, Biolog well: B1",0.622
same,approximate change in surviving CFU (log10),"Biolog plate: PM3, Biolog well: E12",-0.129
NCC(=O)O [Glycine],approximate change in surviving CFU (log10),"Biolog plate: PM2, Biolog well: G5",0.494
same,approximate change in surviving CFU (log10),"Biolog plate: PM3, Biolog well: B2",0.15
N[C@@H](CC(=O)O)C(=O)O [L-Aspartic Acid],approximate change in surviving CFU (log10),"Biolog plate: PM1, Biolog well: A7",0.644
same,approximate change in surviving CFU (log10),"Biolog plate: PM3, Biolog well: A10",0.451
C[C@@H](N)C(=O)O [D-Alanine],approximate change in surviving CFU (log10),"Biolog plate: PM1, Biolog well: A9",0.622
same,approximate change in surviving CFU (log10),"Biolog plate: PM3, Biolog well: C3",0.343
N[C@@H](Cc1c[nH]cn1)C(=O)O [L-Histidine],approximate change in surviving CFU (log10),"Biolog plate: PM2, Biolog well: G6",1.01
same,approximate change in surviving CFU (log10),"Biolog plate: PM3, Biolog well: B3",0.279
